“And” between values parts separate entries of the source, which are not always exact repeats. Equal values may be shown once. The panel holds about 83,000 compounds, 20% with a hit somewhere; the sample as a whole holds those more often.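 Testing used 96-well plates and a 48-hour single-concentration exposure. Example: -40 means 40% of the starting cells died.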 The source made the active and inactive calls. Rule for the calls: active = growth percent below 10; inactive = the rest.
Each compound was assayed on MDA-MB-468 breast (assay: NCI-60 one-dose screen, 48 h (100 = growth as untreated, 0 = no growth, -100 = all killed)). Conditions: 10 µM unless noted.

| SMILES | growth |
| --- | --- |
| Cc1c2cc(Cl)c3ccccc3c2c[n+]2ccccc12 | -71.5% (active) |
| S=P(SP(=S)(c1ccccc1)c1ccccc1)(c1ccccc1)c1ccccc1 | 101% (inactive) |
| C=C[Se]CC(=O)/C=C/c1ccccc1 | 85.6% (inactive) |
| C=CC[n+]1ccc(-c2cc[n+](CC=C)cc2)cc1 | 66.6% (inactive) |
| O=C1CNC(c2ccccc2)c2cc(Cl)ccc2N1 (centres undefined) | 104% (inactive) |
| CCCCCCCCCCCCCCCCCC1OC[C@H](COC(=O)O[C@@H](C(=O)O[C@H]2C[C@@]3(O)[C@@H](OC(=O)c4ccccc4)[C@@H]4[C@]5(OC(C)=O)CO[C@@H]5C[C@H](O)[C@@]4(C)C(=O)[C@H](OC(C)=O)C(=C2C)C3(C)C)[C@@H](NC(=O)c2ccccc2)c2ccccc2)O1 (some centres undefined) | 0.893% (active) |
| Cc1cc(Br)c([N+](=O)[O-])cc1[N+](=O)[O-] | 58.4% (inactive) |
| CCCC[C@H](NC(=O)[C@H]1CCCN1C)C(=O)N(C)[C@H](C[C@@H](OC(C)=O)c1nc(C(=O)N[C@@H](Cc2ccccc2)C[C@H](C)C(=O)OCC)cs1)C(C)C | 7.04% (active) |
| COc1ccc2c(c1)c(-c1nc(-c3cn(C)c4ncccc34)cs1)cn2CCCCN1CCCCC1 | -2.69% (active) |
| CC[CH2][Pb]([CH2]CC)([CH2]CC)[O]C(=O)C(F)(F)F | -90.1% (active) |
| C[C@@]1(CCCCCCCCCc2ccc(O)cc2)C[C@]2(C)OC(=O)C[C@@H]2OO1 | 64.8% (inactive) |
| CC[C@H](C)[C@H](NC(=O)[C@H]1CCCCN1C)C(=O)N(C)[C@H](C[C@@H](O)c1nc(C(=O)N[C@@H](Cc2ccccc2)C[C@H](C)C(=O)O)cs1)C(C)C | 70.1% (inactive) |
| CC(=O)O[C@H](C[C@H](C(C)C)N(C)C(=O)[C@@H](NC(=O)[C@H]1CCCCN1C)C(C)(C)C)c1nc(C(=O)N[C@@H](Cc2ccccc2)C[C@H](C)C(=O)O)cs1 | 4.72% (active) |
| C[C@]12CC[C@@H]3c4ccc(OC(=O)Cc5ccc(N(CCCl)CCCl)cc5)cc4CC[C@H]3[C@@H]1CC[C@@H]2OC(=O)Cc1ccc(N(CCCl)CCCl)cc1 | 104% (inactive) |
| COc1cccc2c1cc([N+](=O)[O-])c1c(C(=O)O)cc3c(c12)OCO3 | -46.6% (active) and 100% (inactive) |
| CN(C)C(=O)Oc1ccc(Br)cc1 | 98.6% (inactive) |
| COc1ccc(C(C#N)C(C)=O)cc1 (centres undefined) | 106% (inactive) |
| O1[As]2O[As]3O[As]1O[As](O2)O3 | -63.2% (active) |
| COC(=O)C12CC(NC(=O)c3csc([C@@H](C[C@H](C(C)C)N(C)C(=O)[C@@H](NC(=O)[C@H]4CCCCN4C)C4CC4)OC(C)=O)n3)(C1)C2 | 30.1% (inactive) |
| CC1=C(CN(O)C(N)=O)C2=C(C)C3(CC3)[C@@](C)(O)C(=O)C2=C1 | -69.1% (active) |

| SMILES | growth |
| --- | --- |
| O=C(NCCN1CC1)C(=O)NCCN1CC1 | 81.3% (inactive) |
| CCCCCCCCOC(=O)CCN1CC1 | 100% (inactive) |
| COc1cc2c(c(OC)c1OC)-c1ccc(O)cc1[C@@H](NC(C)=O)CC2 | -20.9% (active) and -7.5% (active) |
| CNC(=O)Oc1ccc(N(C)C)cc1C(C)C | 74.8% (inactive) |
| C=CC1=C[C@@H]2[C@@H]3O[C@]4(CC[C@H](O4)[C@@H](C)C[C@@H](O)C3=O)C[C@H](O)C3=NCC[C@@]32CC1 | -56% (active) |
| O=[N+]([O-])c1cccc([As]=[As]c2cccc([N+](=O)[O-])c2)c1 (centres undefined) | -78.5% (active) |
| O=C(NCCNC(=O)c1ccc([As](O)O)cc1)c1ccc([As](O)O)cc1 | 82.2% (inactive) |
| Clc1ccc(SSC(Cl)(Cl)Cl)cc1 | 104% (inactive) |
| COc1cc2c(cc1OC)[C@@H]1N(CC2)C(=O)c2ccccc2[C@@]1(C)C(=O)O | 103% (inactive) |
| N#CCN(CC#N)[N+](=O)[O-] | 112% (inactive) |
| C(=NC1CCCCC1)=NC1CCCCC1 | 103% (inactive) and -21.2% (active) |
| NC(Cc1ccc2c(c1)OCO2)c1ccc2c(c1)OCO2 (centres undefined) | 96% (inactive) |
| C[CH2][Hg][S]c1ccccc1C(=O)O | -86.6% (active) |
| O=C(N/N=C/c1ccc(N(CCCl)CCCl)cc1)c1cc(=O)[nH]c(=O)[nH]1 | -0.0833% (active) |
| CCOP(=O)(OCC)C(O)c1ccccc1Cl (centres undefined) | 103% (inactive) |
| COc1cc2c(O[C@@H]3OC[C@H](O)[C@H](O)[C@H]3O)c3c(c(-c4ccc5c(c4)OCO5)c2cc1OC)C(=O)OC3 | 59.3% (inactive) |
| CC(=O)O[C@H]1C(=O)[C@@]2(C)[C@H]([C@H](OC(=O)c3ccccc3)[C@]3(O)C[C@H](OC(=O)[C@H](OC(=O)OC[C@@H]4COC(C)(C)O4)[C@@H](NC(=O)c4ccccc4)c4ccccc4)C(C)=C1C3(C)C)[C@]1(OC(C)=O)CO[C@@H]1C[C@@H]2O | -7.94% (active) |
| Cn1cnnc1[S-].[Au+].c1ccc([PH+](c2ccccc2)c2ccccc2)cc1 | -49.1% (active) |
| C[C@]12CC[C@H]3[C@@H](C[C@@H]4SC(Nc5cccc(F)c5)=N[C@@]45CC(=O)CC[C@]35C)[C@@H]1CCC2=O | -2.99% (active) |
